# Hits are enriched below; roughly 9.8% of the tested compounds scored in any of these assays.
# HPGD inh: qHTS Assay for Inhibitors of HPGD (15-Hydroxyprostaglandin Dehydrogenase). 15-hydroxyprostaglandin dehydrogenase [NAD(+)] (Homo sapiens), P15428. purified HPGD, NADH fluorescence kinetic, PGE2 substrate. Potency, µM, inactives show top-dose activity change, negative = inhibition, hits mostly inhibitors. hit rate 4.3% among 150,000. AID 894, 2007; also: potency is read from the fitted curve at half-maximal effect; % is scaled to controls: 0 for no effect and ±100 for the full control effect
#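 NADH formation kinetics: reaction with 30 uM PGE2 and 1 mM NAD+ (final), 20 nM enzyme, Tris-HCl pH 8 with Tween 20, after 15 min compound preincubation at room temperature. Fluorescence change, last versus first of five reads.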
# CBFb-RUNX1 inh: qHTS Assay for Compounds Blocking the Interaction Between CBF-beta and RUNX1 for the Treatment of Acute Myeloid Leukemia; Potency, µM (series often up to 59.8 µM), inactives show top-dose activity, negative = inhibition, actives largely listed as inhibitors; 230,000 tested, under 10 active; AlphaScreen CBFb-His/RUNX1-biotin binding, biochemical; Runt-related transcription factor 1 (Homo sapiens) + Core-binding factor subunit beta …; active = well fitted curve in the direction sought with a large enough effect; inconclusive = small, poorly fitted or top-dose-only effect, or another doubt; inactive = no such curve, though single readings can be large; an effect the other way counts as inactive or inconclusive; also: % of control where 0% means no effect
# Target sequence (Q01196 whole entry, looked up): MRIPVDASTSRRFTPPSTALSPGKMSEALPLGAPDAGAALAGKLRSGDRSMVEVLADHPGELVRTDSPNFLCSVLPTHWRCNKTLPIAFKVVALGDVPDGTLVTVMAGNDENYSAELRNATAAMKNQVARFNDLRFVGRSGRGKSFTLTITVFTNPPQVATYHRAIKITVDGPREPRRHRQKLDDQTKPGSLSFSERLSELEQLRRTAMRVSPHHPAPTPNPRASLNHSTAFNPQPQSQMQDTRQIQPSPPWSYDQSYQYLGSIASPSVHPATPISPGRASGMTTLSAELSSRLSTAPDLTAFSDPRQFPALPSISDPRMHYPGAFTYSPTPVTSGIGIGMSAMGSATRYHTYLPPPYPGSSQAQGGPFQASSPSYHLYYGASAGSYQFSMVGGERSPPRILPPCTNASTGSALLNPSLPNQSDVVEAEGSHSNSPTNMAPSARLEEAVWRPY
# Target sequence (Q13951 whole entry, looked up): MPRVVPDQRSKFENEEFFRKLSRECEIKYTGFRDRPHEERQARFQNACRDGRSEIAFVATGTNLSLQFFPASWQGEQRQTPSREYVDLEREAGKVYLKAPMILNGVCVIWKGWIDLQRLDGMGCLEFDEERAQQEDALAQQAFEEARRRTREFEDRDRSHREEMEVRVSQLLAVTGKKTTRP
#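 Bead-based AlphaScreen assay; binding partners His-tagged CBF-beta and biotinylated RUNX1 at 30 nM each. Compound exposure 15 min after a 20-min protein preincubation; bead step 90 min; all steps at room temperature.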
# JMJD2E inh: qHTS Assay for Inhibitors of Human Jumonji Domain Containing 2E (JMJD2E). hit rate 1.6% among 230,000. Lysine-specific demethylase 4E (Homo sapiens), B2RXH2. AID 2147, 2009. JMJD2E catalytic domain, FDH-coupled NADH fluorescence (FDH is formaldehyde dehydrogenase). Potency, µM (doses to about 57.1 µM), for inactives: at the highest dose activity change, negative = inhibition, actives largely listed as inhibitors;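 also: potency is read from the fitted curve at half-maximal effect; 0% = wells with enzyme and -100% = buffer wells without enzyme; nearly all actives have a fitted effect of over 50% in size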
# HttQ103 aggreg: qHTS Multiplex Assay to Identify Dual Action Probes in a Cell Model of Huntington: Aggregate Formation (GFP); PC12 HttQ103-GFP aggregates, Acumen cytometry, 40 h; hit rate 1.1% among 220,000; Potency, µM (doses to about 46.1 µM), for the others: at the highest dose activity change, negative = inhibition, usual class: inhibitors; active = well fitted curve in the direction sought with a large enough effect; inconclusive = small, poorly fitted or top-dose-only effect, or another doubt; inactive = no such curve, though single readings can be large; an effect the other way counts as inactive or inconclusive; also: potency is read from the fitted curve at half-maximal effect; % is scaled to controls: 0 for no effect and ±100 for the full control effect; nearly all actives have a fitted effect of over 60% in size
#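 Quantitative HTS on tebufenozide-induced (100 nM) PC12 cells stably expressing polyQ103 Huntingtin exon 1–GFP. Reduction of bright GFP aggregates, detected by laser scanning cytometry after lysis, identified actives across the titration.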
# HTT cytoprotect: qHTS Multiplex Assay to Identify Dual Action Probes in a Cell Model of Huntington: Cytoprotection (ATP) | Potency, µM (doses to about 56.4 µM), for inactives: cytoprotection (ATP increase), usual class: activators | PC12 HTT-Q103 induced, cytoprotection, ATP luminescence, 40 h | AID 1471, 2008 | hit rate 0.14% among 230,000; active = well fitted curve in the direction sought with a large enough effect; inconclusive = small, poorly fitted or top-dose-only effect, or another doubt; inactive = no such curve, though single readings can be large; an effect the other way counts as inactive or inconclusive; also: potency is read from the fitted curve at half-maximal effect; % of control where 0% means no effect; nearly all actives have a fitted effect of over 45% in size
#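 Huntington model: PC12 line, ecdysone-inducible HTTQ103 exon1–GFP, tebufenozide 100 nM. Test articles in a dose series. Endpoint luminescence from cellular ATP.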
# ALDH1A1 block: qHTS Assay for Inhibitors of Aldehyde Dehydrogenase 1 (ALDH1A1); Aldehyde dehydrogenase 1A1 (Homo sapiens), P00352; Purified ALDH1A1, NADH fluorescence, propionaldehyde substrate; Potency, µM (series often up to 75.3 µM), for the others: at the top dose activity, negative = inhibition, actives largely listed as inhibitors; hit rate 7.3% among 220,000; AID 1030, 2008;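 also: potency is read from the fitted curve at half-maximal effect; plate controls were no enzyme wells and a reference inhibitor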
# * = called active by the depositor; ? = inconclusive; / = no result given; [ ] = another dose, or the depositor's remark. Unless noted, calls follow the shape of the dose curve; as a rule, active = well fitted inhibition curve with a large enough effect (not every such curve was filed as active); inconclusive = small, poorly fitted or top-dose-only effect, or another doubt; inactive = no such curve, though single readings can be large or run the other way.
SMILES,HPGD inh,CBFb-RUNX1 inh,JMJD2E inh,HttQ103 aggreg,HTT cytoprotect,ALDH1A1 block
COc1cc2c(cc1OC)-c1nnnn1C(C)(C)C2,-9.7%,-8.1%,-16.5%,-1.0%,10.4%[1.9 µM],?
CCOc1cc(CNc2ccc(N3CCCC3)cc2)cc(Cl)c1OC,-13.0%,?,15.8µM*,-2.3%,/,31.6µM*
Cc1ccnc(NC(=O)CCC(=O)N(CC(=O)NC2CCCCC2)Cc2ccccc2)c1,/,2.0%,-1.2%,22.0%[9.22 µM],17.0%[10 µM],6.4%
OCC1OC(n2nc3ccccc3n2)C(O)C(O)C1O (centres undefined),-3.1%,-14.5%,9.0%,16.5%,-11.1%[10 µM],2.8%
CCN1C(=O)[C@@H]2[C@H]3C(=CC[C@H]2C1=O)C(=O)[C@H]1OC1[C@H]3O (some centres undefined),/,-4.2%[13.1 µM],/,/,2.82µM*,-4.5%[13.5 µM]
COc1cc(C(c2sc3nc(C)nn3c2O)N2CCC3(CC2)OCCO3)cc(OC)c1OC (centres undefined),-6.1%,-0.6%,-1.1%,20.2%[9.22 µM],-2.5%,17.8µM*
CSCC[C@H](NC(=O)[C@H](CCCNC(=N)N)NC(=O)[C@H](Cc1ccc(O)cc1)NC(=O)[C@@H]1CCCN1C(=O)CNC(=O)[C@H](CCC(=O)O)NC(=O)[C@H](CC(=O)O)NC(=O)[C@H](CCCCN)NC(=O)[C@H](CCCCN)NC(=O)[C@H](CCC(=O)O)NC(=O)[C@H](C)N)C(=O)N[C@@H](CCC(=O)O)C(=O)N[C@@H](Cc1cnc[nH]1)C(=O)N[C@@H](Cc1ccccc1)C(=O)N[C@@H](CCCNC(=N)N)C(=O)N[C@@H](Cc1c[nH]c2ccccc12)C(=O)NCC(=O)N[C@@H](CO)C(=O)N1CCC[C@H]1C(=O)N1CCC[C@H]1C(=O)N[C@@H](CCCCN)C(=O)N[C@@H](CC(=O)O)C(=O)O,/,2.8%,/,/,/,/
O=C(CSc1cn(CC(=O)N2CCCCC2)c2ccccc12)NCC1CCCO1 (centres undefined),/,2.7%,3.6%,-2.5%,-13.0%,?
O=C(CSc1nc2nc3c(cc2c(=O)n1-c1ccccc1)CCCC3)Nc1cccc2ccccc12,-10.5%,-5.9%,-0.6%,-10.5%,17.1%[10 µM],7.94µM*
Cc1ccc(OCCCC(=O)NC(C)c2ccccc2)cc1 (centres undefined),?,-3.9%,-1.0%,-11.9%,-8.8%[10 µM],?
CC(C)COC(=O)NCC12C=CC(O1)C1C(=O)N(c3ccc(Cl)cc3)C(=O)C12 (centres undefined),17.8µM*,18.2%,-2.1%,-13.9%,0.2%,0.562µM*
O=C(c1cncc(Br)c1)N1CCc2ccccc2C1,10µM*,-3.4%,1.0%,10µM*,14.4%[10 µM],5.9%
O=C(CN1CCN(S(=O)(=O)c2ccccc2F)CC1)Nc1ccccc1C(=O)c1ccccc1,/,-4.6%,4.9%,-20.7%,/,2.82µM*
c1ccc2c(CC3NCCN3)cccc2c1,-4.9%,/,/,/,5.2%[10 µM],-0.8%[13.5 µM]
CCCCSc1nc(N)c(C#N)c(-c2cccs2)c1C#N,?,27.9%,?,35.5µM*,-54.2%,?
Cc1[nH]n(-c2ccccc2)c(=O)c1N=Nc1nccs1,-7.8%,?,?,11.2µM*,-33.2%,-3.0%
CCOC(=O)C1CCCN(C(=O)c2ccc(OCC)cc2)C1 (centres undefined),14.1µM*,12.8%,4.2%,-28.4%,25.3%,-12.0%
CCOC(=O)c1c(C)oc2c1c(C(c1ccncc1)N1CCOCC1)c(O)c1ccccc12 (centres undefined),-26.6%,-23.6%,?,19.4%,5.5%[10 µM],12.6µM*
O=C(CSc1ccc([N+](=O)[O-])cc1)Nc1cccc(S(=O)(=O)Nc2ccccc2F)c1,/,-8.8%,?,-23.7%,-7.6%[10 µM],5.01µM*
Cc1cn2c(nc1=O)OC1C(O)C(COC(=O)c3ccccc3)OC12 (centres undefined),-0.6%,4.5%,-0.3%,?,-18.9%[10 µM],3.16µM*
O=C(NC(=S)Nc1ccccc1)c1ccc(Br)o1,/,-1.6%,-2.3%,17.0%,-45.6%,-4.8%
C=CCn1c2ccccc2c2nnc(SCC(=O)NC(C(=O)OC)C(C)C)nc21 (centres undefined),20µM*,9.4%,1.3%,3.2%,-16.7%,20µM*
Cc1cc(C(=O)CN2C(=O)NC3(CCCc4sccc43)C2=O)c(C)n1-c1ccccc1 (centres undefined),-12.3%,?,-14.4%,22.4µM*,/,28.2µM*
COc1cccc(C(CC(=O)NCc2ccco2)NS(=O)(=O)c2ccc(C)cc2)c1OC (centres undefined),-9.4%,-5.7%,-14.8%,1.6%,10.1%[10 µM],20µM*
COc1ccc(C(=O)/C=C\c2ccc(NC(=O)c3cccs3)cc2)cc1,2.5%,-10.1%,?,8.6%,-48.7%,?
SMILES,HPGD inh,CBFb-RUNX1 inh,JMJD2E inh,HttQ103 aggreg,HTT cytoprotect,ALDH1A1 block
Cc1ccc(/C=C/C(=O)N2CCN(c3cccc(C(F)(F)F)c3)CC2)cc1,-13.9%,-2.2%,-0.1%,-3.4%,-14.0%[10 µM],-4.4%
O=C(CO/N=C/c1ccccc1OC(F)F)NCc1ccco1,/,4.4%,-3.1%,1.6%[9.22 µM],9.8%[10 µM],/
Cc1ccc(C(=O)COC(=O)CNC(=O)COc2ccccc2C)cc1C,-9.6%,-1.9%,-4.7%,12.6%,10.1%,-3.7%
O=C(O)c1ccc2c(c1)C(=O)/C(=C/c1ccccc1)C2=O,12.6µM*,-29.5%,-9.2%,-14.6%,-10.6%[10 µM],-15.0%
O=C(NNc1cccc(Cl)n1)Nc1ccccc1,-11.8%,0.5%,-3.1%,8.6%,9.3%,?
CC1(C)CC(=O)C(C2(O)C(=O)N(Cc3ccccc3)c3ccccc32)CO1 (centres undefined),-7.2%,-8.9%,4.1%,7.0%,-59.2%[10 µM],0.0316µM*
CC(C)N1C(=O)C(O)(C2COC(C)(C)CC2=O)c2ccccc21 (centres undefined),/,0.8%,8.6%,15.7%[9.22 µM],27.9%[10 µM],?
Oc1cc2c(cc1C(c1ccc(Br)cc1)N1CCCC1)OCO2 (centres undefined),/,0.2%,?,13.3%[9.22 µM],-54.2%,2µM*
CCOC(=O)/C(C#N)=C1/C=C(C)NC(c2ccccc2O)=N1,-12.6%,3.5%,?,11.2µM*,-15.8%[10 µM],?
O=C(CCOc1ccc(F)cc1)Nc1nccs1,/,-3.6%,3.4%,3.9%[9.22 µM],4.4%[10 µM],?
O=C(O)Cc1sc(Nc2ccc(F)cc2)nc1-c1cccs1,/,2.5%,?,13.0%,-33.4%,?
N/C(=N\O)c1cccc(CS(=O)(=O)c2ccccn2)c1,/,3.6%,0.6%,-2.8%[9.22 µM],17.0%[10 µM],/
COC(=O)c1sccc1NC(=O)c1ccc(OC)cc1,?,1.5%,?,-13.0%,-77.0%,?
c1ccc(Cn2nc(-c3ccccc3)nc2-c2ccccc2)cc1,-8.9%,-6.5%,-6.1%,-1.9%,9.9%[10 µM],?
